# Laboratory results reported in article PMC7862700, “An all-to-all approach to the identification of sequence-specific readers for epigenetic DNA modifications on cytosine”.
# How the values were obtained:
# Test in all cases: DAPPL (digital affinity profiling via proximity ligation, sequencing); 10 mM Tris-HCl pH 7.5, 50 mM NaCl, 1 mM DTT, 4% glycerol, room temperature, 30 min; GST-TFs on glutathione beads, 16-mer random dsDNA library, 0.1% formaldehyde crosslink after washing; high values mean tight binding
# Details in all cases: protein: recombinant; tags: N-terminal GST; dsDNA, one strand shown
# [1] = target: SPI1 (Homo sapiens, UniProt P17947 1-270)
# Procedure, shortened: (§1)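 Pools were built from human transcription factors expressed in yeast as GST fusions, captured on glutathione beads and DNA-barcoded, along with a tag-only sample. Incubation with 200 nmole of a 16-mer random double-stranded DNA library lasted 30 min at room temperature in Tris/NaCl/DTT/glycerol buffer, and was followed by washing, 0.1% formaldehyde crosslinking, proximity ligation, PCR amplification and Illumina NextSeq500 sequencing. Binding signal is the quotient of each hexamer's read frequency for a factor and its frequency for the tag-only sample.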
# [2] = target: T1, FEV (Homo sapiens, UniProt Q99581 1-238)
# T1 sequence: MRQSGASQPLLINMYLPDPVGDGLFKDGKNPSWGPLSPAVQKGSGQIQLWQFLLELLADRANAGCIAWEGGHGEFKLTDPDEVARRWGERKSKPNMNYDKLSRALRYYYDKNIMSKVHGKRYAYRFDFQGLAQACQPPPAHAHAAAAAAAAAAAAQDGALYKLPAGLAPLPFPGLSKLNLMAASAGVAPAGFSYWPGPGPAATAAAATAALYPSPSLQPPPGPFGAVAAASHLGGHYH
# Procedure, shortened: as §1
# [3] = target: ETV5 (Homo sapiens, UniProt P41161 1-510)
# Procedure, shortened: as §1
# [4] = target: T2, ELF3 (Homo sapiens, UniProt P78545 1-371)
# T2 sequence: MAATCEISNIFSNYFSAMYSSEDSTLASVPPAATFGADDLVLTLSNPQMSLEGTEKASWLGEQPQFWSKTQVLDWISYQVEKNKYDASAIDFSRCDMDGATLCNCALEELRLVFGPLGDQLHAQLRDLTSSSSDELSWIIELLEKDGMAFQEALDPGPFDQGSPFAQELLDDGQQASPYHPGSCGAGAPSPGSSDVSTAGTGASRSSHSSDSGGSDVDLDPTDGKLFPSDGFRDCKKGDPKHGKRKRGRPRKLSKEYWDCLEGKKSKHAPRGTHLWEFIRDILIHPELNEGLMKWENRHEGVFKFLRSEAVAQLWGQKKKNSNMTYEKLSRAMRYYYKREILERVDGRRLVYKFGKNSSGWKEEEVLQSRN
# Procedure, shortened: as §1
# [5] = target: T3, SPDEF (Homo sapiens, UniProt O95238 1-335)
# T3 sequence: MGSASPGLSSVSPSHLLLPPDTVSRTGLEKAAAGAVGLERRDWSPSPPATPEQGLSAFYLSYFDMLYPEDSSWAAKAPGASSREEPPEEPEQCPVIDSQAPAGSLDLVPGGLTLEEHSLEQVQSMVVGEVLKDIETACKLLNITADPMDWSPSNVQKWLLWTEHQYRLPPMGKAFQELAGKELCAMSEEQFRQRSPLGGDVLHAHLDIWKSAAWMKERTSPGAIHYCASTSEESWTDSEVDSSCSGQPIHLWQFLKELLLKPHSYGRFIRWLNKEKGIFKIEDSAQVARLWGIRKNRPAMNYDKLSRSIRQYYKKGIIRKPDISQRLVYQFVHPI
# Procedure, shortened: as §1
# [6] = target: T4, ETV7 (Homo sapiens, UniProt Q9Y603 1-341)
# T4 sequence: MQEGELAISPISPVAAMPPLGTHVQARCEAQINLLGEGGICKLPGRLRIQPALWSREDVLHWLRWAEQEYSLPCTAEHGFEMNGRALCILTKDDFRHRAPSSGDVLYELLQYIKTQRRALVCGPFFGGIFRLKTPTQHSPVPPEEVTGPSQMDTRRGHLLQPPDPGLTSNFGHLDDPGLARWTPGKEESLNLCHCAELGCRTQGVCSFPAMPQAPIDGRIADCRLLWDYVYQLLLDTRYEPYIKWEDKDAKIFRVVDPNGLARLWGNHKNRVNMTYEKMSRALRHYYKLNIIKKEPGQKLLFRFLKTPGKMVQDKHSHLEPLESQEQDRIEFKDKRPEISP
# Procedure, shortened: as §1
# [7] = target: T5, ELK1 (Homo sapiens, UniProt P19419 1-428)
# T5 sequence: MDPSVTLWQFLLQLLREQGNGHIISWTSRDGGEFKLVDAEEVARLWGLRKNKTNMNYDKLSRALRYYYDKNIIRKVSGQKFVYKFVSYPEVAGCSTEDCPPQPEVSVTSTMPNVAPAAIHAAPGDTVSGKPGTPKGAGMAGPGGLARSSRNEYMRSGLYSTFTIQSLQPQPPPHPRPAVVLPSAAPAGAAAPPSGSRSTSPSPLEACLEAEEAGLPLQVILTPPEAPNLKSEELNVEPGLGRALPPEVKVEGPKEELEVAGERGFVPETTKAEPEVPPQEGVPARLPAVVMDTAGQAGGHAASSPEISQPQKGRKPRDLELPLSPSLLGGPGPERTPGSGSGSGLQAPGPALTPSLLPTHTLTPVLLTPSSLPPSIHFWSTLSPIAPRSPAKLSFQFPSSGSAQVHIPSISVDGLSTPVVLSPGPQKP
# Procedure, shortened: as §1
# [8] = target: T6, GABPA (Homo sapiens, UniProt Q06546 1-454)
# T6 sequence: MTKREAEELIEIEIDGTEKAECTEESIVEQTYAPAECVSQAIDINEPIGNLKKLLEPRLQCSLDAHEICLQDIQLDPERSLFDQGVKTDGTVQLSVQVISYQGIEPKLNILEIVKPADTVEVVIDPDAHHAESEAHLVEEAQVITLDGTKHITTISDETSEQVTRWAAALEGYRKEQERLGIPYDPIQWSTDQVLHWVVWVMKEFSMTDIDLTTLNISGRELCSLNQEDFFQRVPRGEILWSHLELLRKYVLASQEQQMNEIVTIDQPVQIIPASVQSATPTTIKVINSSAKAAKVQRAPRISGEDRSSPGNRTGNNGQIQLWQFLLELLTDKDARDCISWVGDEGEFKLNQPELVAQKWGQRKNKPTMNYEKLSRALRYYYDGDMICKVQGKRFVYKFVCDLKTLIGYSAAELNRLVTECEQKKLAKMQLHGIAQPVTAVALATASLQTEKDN
# Procedure, shortened: as §1
# [9] = target: T7, ERG (Homo sapiens, UniProt P11308 1-479)
# T7 sequence: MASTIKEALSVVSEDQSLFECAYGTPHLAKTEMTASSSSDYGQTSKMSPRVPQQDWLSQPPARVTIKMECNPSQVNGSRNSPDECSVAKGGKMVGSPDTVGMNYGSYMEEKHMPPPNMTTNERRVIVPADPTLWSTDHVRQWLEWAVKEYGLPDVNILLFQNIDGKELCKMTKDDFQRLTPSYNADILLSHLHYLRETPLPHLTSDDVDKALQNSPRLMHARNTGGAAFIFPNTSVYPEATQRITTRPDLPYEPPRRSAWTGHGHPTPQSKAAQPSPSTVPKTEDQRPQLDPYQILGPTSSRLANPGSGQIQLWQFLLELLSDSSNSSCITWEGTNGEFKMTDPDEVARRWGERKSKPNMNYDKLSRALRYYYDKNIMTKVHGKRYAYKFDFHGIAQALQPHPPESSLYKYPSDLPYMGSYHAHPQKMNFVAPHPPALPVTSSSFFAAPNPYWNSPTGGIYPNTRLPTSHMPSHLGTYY
# Procedure, shortened: as §1
# [10] = target: T8, EHF (Homo sapiens, UniProt Q9NZC4 1-300)
# T8 sequence: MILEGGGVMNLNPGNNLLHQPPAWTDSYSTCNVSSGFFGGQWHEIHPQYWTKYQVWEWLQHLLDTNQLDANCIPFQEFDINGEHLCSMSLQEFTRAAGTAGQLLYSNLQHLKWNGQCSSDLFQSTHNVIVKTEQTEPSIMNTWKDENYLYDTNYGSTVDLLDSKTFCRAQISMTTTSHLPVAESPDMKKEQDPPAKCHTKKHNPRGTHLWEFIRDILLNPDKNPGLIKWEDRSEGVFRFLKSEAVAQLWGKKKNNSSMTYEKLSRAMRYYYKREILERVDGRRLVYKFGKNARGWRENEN
# Procedure, shortened: as §1
# [11] = target: ELF4 (Homo sapiens, UniProt Q99607 1-663)
# Procedure, shortened: as §1
# [12] = target: T9, ELK4 (Homo sapiens, UniProt P28324-2 1-405)
# T9 sequence: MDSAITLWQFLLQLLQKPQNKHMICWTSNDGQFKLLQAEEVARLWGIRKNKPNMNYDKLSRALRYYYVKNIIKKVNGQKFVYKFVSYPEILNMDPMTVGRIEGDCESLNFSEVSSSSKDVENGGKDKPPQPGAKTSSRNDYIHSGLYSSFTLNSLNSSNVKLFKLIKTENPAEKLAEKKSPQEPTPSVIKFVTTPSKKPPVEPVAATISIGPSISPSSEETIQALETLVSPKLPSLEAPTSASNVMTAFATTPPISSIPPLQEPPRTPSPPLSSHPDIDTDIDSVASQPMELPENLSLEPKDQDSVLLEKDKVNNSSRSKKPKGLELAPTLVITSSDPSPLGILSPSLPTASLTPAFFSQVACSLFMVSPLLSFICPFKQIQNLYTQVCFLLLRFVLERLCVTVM
# Procedure, shortened: as §1
# [13] = target: ETV1 (Homo sapiens, UniProt P50549 1-477)
# Procedure, shortened: as §1
# [14] = target: T10, ERF (Homo sapiens, UniProt P50548 1-548)
# T10 sequence: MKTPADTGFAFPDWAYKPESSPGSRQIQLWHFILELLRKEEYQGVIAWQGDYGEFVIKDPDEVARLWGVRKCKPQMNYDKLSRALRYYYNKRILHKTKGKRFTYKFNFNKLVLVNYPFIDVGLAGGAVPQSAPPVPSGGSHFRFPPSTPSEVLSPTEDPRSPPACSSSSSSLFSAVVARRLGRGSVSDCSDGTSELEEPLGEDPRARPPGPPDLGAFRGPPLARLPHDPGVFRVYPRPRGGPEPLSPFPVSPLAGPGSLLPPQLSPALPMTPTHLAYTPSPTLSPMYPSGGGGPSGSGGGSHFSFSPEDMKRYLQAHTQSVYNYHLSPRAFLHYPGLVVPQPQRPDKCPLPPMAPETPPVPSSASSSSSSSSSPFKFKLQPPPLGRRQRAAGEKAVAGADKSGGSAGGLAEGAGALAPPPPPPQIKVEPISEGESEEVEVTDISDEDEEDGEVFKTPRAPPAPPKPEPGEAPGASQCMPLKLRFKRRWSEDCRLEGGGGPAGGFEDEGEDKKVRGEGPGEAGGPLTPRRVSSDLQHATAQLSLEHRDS
# Procedure, shortened: as §1
# [15] = target: T11, ETV3L (Homo sapiens, UniProt Q6ZN32 1-361)
# T11 sequence: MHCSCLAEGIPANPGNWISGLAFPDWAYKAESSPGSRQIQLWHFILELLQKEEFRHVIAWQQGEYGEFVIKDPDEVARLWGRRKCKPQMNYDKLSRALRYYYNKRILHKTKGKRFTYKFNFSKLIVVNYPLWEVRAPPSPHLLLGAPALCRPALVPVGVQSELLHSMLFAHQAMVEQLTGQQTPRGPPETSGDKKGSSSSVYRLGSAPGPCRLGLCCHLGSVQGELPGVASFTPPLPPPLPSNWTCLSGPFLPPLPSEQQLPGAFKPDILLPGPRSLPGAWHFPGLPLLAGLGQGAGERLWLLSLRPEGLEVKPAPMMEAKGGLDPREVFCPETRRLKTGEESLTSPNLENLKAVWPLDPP
# Procedure, shortened: as §1
# [16] = target: T12, ETS2 (Homo sapiens, UniProt P15036 1-469)
# T12 sequence: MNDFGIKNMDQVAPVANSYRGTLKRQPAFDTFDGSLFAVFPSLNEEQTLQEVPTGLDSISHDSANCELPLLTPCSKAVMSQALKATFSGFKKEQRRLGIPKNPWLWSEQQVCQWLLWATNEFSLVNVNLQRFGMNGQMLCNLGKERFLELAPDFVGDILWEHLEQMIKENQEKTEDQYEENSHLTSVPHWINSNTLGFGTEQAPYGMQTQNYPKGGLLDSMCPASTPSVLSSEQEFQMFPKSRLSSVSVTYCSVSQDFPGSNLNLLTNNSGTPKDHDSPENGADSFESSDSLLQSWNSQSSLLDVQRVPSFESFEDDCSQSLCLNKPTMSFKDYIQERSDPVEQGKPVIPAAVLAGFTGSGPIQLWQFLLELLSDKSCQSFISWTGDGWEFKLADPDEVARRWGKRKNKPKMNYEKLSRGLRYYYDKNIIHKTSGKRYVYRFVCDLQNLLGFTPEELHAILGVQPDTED
# Procedure, shortened: as §1
# [17] = target: T13, ETV3 (Homo sapiens, UniProt P41162-2 1-143)
# T13 sequence: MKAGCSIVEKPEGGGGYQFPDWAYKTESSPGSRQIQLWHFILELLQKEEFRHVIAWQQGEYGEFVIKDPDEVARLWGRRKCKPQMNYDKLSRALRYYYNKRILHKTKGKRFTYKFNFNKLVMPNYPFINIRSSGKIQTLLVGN
# Procedure, shortened: as §1
# Sequence of ETV5 (P41161 whole entry): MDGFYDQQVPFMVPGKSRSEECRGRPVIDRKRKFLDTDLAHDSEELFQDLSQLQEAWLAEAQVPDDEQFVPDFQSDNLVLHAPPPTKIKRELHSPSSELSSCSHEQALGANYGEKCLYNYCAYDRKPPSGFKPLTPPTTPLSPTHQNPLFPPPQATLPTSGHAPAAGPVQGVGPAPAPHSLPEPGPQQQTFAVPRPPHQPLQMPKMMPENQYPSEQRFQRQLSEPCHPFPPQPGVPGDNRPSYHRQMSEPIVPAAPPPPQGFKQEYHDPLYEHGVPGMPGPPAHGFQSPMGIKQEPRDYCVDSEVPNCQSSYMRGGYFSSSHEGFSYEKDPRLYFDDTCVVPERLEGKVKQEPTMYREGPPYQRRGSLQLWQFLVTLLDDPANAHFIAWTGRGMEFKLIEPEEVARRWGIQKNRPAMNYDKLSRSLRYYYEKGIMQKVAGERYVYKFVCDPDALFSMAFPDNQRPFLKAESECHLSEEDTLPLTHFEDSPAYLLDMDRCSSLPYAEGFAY
# Sequence of ETV1 (P50549 whole entry): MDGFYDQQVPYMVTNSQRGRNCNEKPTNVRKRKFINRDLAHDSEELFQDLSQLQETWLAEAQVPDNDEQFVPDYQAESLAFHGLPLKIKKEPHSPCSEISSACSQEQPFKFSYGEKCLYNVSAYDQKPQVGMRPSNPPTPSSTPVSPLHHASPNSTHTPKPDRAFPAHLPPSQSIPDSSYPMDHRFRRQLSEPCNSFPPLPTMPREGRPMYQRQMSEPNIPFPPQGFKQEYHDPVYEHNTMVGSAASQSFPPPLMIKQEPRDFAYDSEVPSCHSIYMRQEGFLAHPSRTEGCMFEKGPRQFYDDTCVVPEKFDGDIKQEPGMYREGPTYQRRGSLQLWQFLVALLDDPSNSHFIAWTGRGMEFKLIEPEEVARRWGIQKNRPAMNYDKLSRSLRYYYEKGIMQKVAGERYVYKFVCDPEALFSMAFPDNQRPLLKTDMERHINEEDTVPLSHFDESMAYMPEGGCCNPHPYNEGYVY
# Sequence of ELF4 (Q99607 whole entry): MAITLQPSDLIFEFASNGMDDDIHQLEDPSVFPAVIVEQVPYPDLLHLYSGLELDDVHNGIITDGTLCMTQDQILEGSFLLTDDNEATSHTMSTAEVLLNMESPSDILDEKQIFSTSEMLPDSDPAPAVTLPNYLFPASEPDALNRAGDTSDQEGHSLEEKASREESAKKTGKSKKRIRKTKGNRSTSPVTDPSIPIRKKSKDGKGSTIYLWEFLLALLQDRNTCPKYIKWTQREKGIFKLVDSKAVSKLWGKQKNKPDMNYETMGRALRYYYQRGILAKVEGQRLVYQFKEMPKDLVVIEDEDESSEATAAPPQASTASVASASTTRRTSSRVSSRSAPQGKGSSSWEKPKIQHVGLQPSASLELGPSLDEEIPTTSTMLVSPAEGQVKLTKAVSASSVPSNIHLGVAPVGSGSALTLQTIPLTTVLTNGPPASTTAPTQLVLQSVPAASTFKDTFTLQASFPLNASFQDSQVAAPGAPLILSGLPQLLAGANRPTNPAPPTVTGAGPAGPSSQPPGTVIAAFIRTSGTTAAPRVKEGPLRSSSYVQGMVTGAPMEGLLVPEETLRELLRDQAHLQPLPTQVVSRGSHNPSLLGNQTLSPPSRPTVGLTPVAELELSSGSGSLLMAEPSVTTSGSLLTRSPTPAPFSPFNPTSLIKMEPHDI
Sequence,binding signal [1],binding signal [2],binding signal [3],binding signal [4],binding signal [5],binding signal [6],binding signal [7],binding signal [8],binding signal [9],binding signal [10],binding signal [11],binding signal [12],binding signal [13],binding signal [14],binding signal [15],binding signal [16],binding signal [17]
TGACGG,"1.02 fold enrichment (6-mer frequency, TF over GST control)","1.06 fold enrichment (6-mer frequency, TF over GST control)","1.04 fold enrichment (6-mer frequency, TF over GST control)","1.06 fold enrichment (6-mer frequency, TF over GST control)","1.06 fold enrichment (6-mer frequency, TF over GST control)","1.02 fold enrichment (6-mer frequency, TF over GST control)",–,–,–,–,–,–,–,–,–,–,–
TAGGGC,"1.01 fold enrichment (6-mer frequency, TF over GST control)","1.06 fold enrichment (6-mer frequency, TF over GST control)","1.03 fold enrichment (6-mer frequency, TF over GST control)",–,"1.01 fold enrichment (6-mer frequency, TF over GST control)","1.07 fold enrichment (6-mer frequency, TF over GST control)","1.07 fold enrichment (6-mer frequency, TF over GST control)","1.01 fold enrichment (6-mer frequency, TF over GST control)","1.01 fold enrichment (6-mer frequency, TF over GST control)","1.18 fold enrichment (6-mer frequency, TF over GST control)","1.03 fold enrichment (6-mer frequency, TF over GST control)","1.02 fold enrichment (6-mer frequency, TF over GST control)","1.06 fold enrichment (6-mer frequency, TF over GST control)","1.09 fold enrichment (6-mer frequency, TF over GST control)","1.04 fold enrichment (6-mer frequency, TF over GST control)","1.06 fold enrichment (6-mer frequency, TF over GST control)","1.03 fold enrichment (6-mer frequency, TF over GST control)"
